Consider 57 compounds from PubChem BioAssay AID1439 (NMMLSC, 2008).

Screen size: about 220,000 compounds; about 770 (0.35%) were called active. Not shown: some 15% with an inconclusive outcome. Many of the other results were omitted from the sample, so actives are more common in it than they were. Unmarked numbers belong to inactive results. No stated cut-off is given here; in the data, active means binding response below about 49% or above about 150%; inconclusive means no clear call, values can overlap the other calls; inactive means in between.

The target in this experiment is Guanine nucleotide-binding protein G(o) subunit alpha (Homo sapiens) (UniProt P09471). The experiment is described as follows: RGS7-Galphao binding modulators, primary screen, biochemical, multiplexed bead flow cytometry (AID 1439).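 Further: fluorescent Galphao held in activated GDP-AlF4 state binding bead-coupled RGS7.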 The following applies: at 10 µM, actives lie on both sides. (In general: A flow cytometer gives signals particle by particle.)
Guanine nucleotide-binding protein G(o) subunit alpha (Homo sapiens), sequence (P09471 whole entry, looked up): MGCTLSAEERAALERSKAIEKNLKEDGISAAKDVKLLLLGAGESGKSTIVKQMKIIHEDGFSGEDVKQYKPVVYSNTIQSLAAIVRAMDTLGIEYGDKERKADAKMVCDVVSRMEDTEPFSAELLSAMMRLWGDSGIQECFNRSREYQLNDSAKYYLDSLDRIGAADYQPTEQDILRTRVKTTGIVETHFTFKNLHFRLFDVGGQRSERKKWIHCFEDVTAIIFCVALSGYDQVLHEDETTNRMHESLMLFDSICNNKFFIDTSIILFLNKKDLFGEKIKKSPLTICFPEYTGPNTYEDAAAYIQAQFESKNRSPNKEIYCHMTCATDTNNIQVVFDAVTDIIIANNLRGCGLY
With `COc1cc(CCC(=O)OCC(=O)Nc2cccc(S(N)(=O)=O)c2)cc(OC)c1OC`, the binding response (% of control) was 91.7%.
With `CN(CC(=O)NC1CCCCC1)S(=O)(=O)c1cccc2cccnc12`, the binding response (% of control) is 241% (active).
`Cc1ccc2[nH]c(=O)c(CN(CC3COCCO3)C(=O)Nc3ccccc3C)cc2c1` (configuration not stated): the binding response (% of control) was 102%.
For the compound `C=CCN1C2CCCC1CC(NC(=S)Nc1cccc(OC)c1)C2` (configuration not stated), the binding response (% of control) was 102%.
Consider `COC(=O)c1ccccc1OCC(=O)N1CCN(c2ccc(Cl)cc2)CC1`, for which the binding response (% of control) was 290% (active).
With `CC(=O)c1ccc(NC(=O)CSC(=S)N2CCCC2)cc1`, the binding response (% of control) is 102%.
Take `COc1ccc(CC(=O)N/N=C(\C)c2ccccn2)cc1`: the binding response (% of control) was 93.4%.
`CCOC(=O)c1nc(C)n(-c2ccc(Cl)cc2Cl)n1`: the binding response (% of control) was 102%.
On to `Cn1c(=NC(=O)c2ccco2)sc2cccc(F)c21`, for which the binding response (% of control) was 103%.
As for `Cc1ccc(Cn2ccc(NC(=O)c3cc(C(C)C)on3)n2)cc1`, the binding response (% of control) is 43.9% [inhibitor] (active).
Take `O=[N+]([O-])c1ccc2c(c1)C(N1CCOCC1)/C(=C/C1(O)CCCCC1)O2` (configuration not stated): the binding response (% of control) was 100%.
For `CN(C)CCN=c1cc(-c2ccccc2)oc2ccc(Cl)cc12`, the binding response (% of control) was 155% (active).
As for `O=C(Nc1cccc(Cl)c1N1CCOCC1)c1ccc2c(c1)OCCO2`, the binding response (% of control) was 108%.
Turning to `COc1ccc(OC)c(/C=N/NC(=O)CSc2nnc(C)n2-c2ccccc2)c1`, the binding response (% of control) is 105%.
As to `CSc1ccc(CN2C(=O)NC3(CCCCCC3)C2=O)cc1`, the binding response (% of control) was 219% (active).
With `CS/C(=C\[N+](=O)[O-])Nc1ccc(C)cc1` the figure was 106%.
With `O=C(CN1C(=O)NC2(CCCCCC2)C1=O)NC1CC1` the figure was 123%; with `COc1cccc(-n2nc(C(=O)N3CCN(Cc4ccccc4)CC3)c3ccccc3c2=O)c1`, 98.7%; with `COc1ccc(N2C(=O)/C(=C\c3ccco3)N=C2SCC(N)=O)cc1Cl`, 93.9%.
Take `O=C(Nc1cccc(F)c1)c1ccc(S(=O)(=O)N2CCCC2)cc1`: the binding response (% of control) was 97.7%.
For the compound `Cc1ccc(N2C(=O)C3C(c4ccccc4)(C2=O)C3(c2ccccc2)c2ccccc2)cc1` (configuration not stated), the binding response (% of control) was 14.4% [inhibitor] (active).
Under `O=C(Nc1ccccc1Cl)c1ccccc1S(=O)(=O)c1ccccc1[N+](=O)[O-]` stands 90.2%; under `CC1(C)CC(=O)C(CC(=O)N2CCC(Cc3ccccc3)CC2)C(=O)C1`, 106%.
Turning to `CC(C)CC(CC(C)C)=NNC(=O)c1ccc(CSc2nncn2C)cc1`, the binding response (% of control) is 99.5%.
With `N#Cc1nc(COc2ccc(-c3ccccc3)cc2)oc1NCc1cccnc1` the figure was 202% (active); with `O=C(Cc1c[nH]c2ccccc12)OCCOC(=O)Cc1c[nH]c2ccccc12`, 95%.
Regarding `CCCn1c(NC(=O)C23CC4CC(CC(O)(C4)C2)C3)nc2ccccc21`, the binding response (% of control) is 104%.
Turning to `CCOC(=O)N1CCN(C(=O)COc2ccc(Cl)cc2C)CC1`, the binding response (% of control) was 102%.
As to `N#C/C(C(=S)Nc1ccccc1)=C1/NN=C(N2CCOCC2)N1c1ccccc1`, the binding response (% of control) is 97.6%.
Turning to `CC(C)(C)CN1CCNC(=O)C1CC(=O)NC1Cc2ccccc2C1` (configuration not stated), the binding response (% of control) is 85.9%.
Take `Cc1cccc2c1N(CCOc1ccccc1)C(=O)C2=O`: the binding response (% of control) was 86.4%.
Consider `O=S(=O)(c1ccccc1)N(CC(O)CN1CCCCC1)c1ccccc1` (configuration not stated), for which the binding response (% of control) was 110%.
On to `COc1cc2c(cc1OC)CN(C(=O)c1ccc(S(=O)(=O)N3CCCCCC3)cc1)CC2`, for which the binding response (% of control) was 89.7%.
With `CC(C)OCCCNC(=S)N1CCC(C(=O)c2ccc3c(c2)OCCO3)CC1` the figure was 105%.
Consider `CCC(=O)N1CCC(C(N)=O)(N2CCCCC2)CC1`, for which the binding response (% of control) is 161% (active).
Turning to `CCn1cc(C(=O)NCCCN2CCCCCC2)c(=O)c2cc(S(=O)(=O)N3CCc4ccccc4C3)ccc21`, the binding response (% of control) is 103%.
For the compound `O=C(O)c1ccccc1-c1ccccc1C(=O)NCc1cccnc1`, the binding response (% of control) was 104%.
As for `Cc1cccc(C)c1NC(=O)Nc1ccccc1-n1ccnc1`, the binding response (% of control) was 99.6%.
Regarding `O=C(CCn1ccc([N+](=O)[O-])n1)Nc1nccs1`, the binding response (% of control) is 97.4%.
With `CCCC(=O)N=c1sc2cccc(F)c2n1C` the figure was 18% [inhibitor] (active); with `O=C(OCC(=O)N1CCOCC1)c1ccc(N2CCOCC2)c([N+](=O)[O-])c1`, 102%.
Under `O=C(CCc1ccccc1)Nc1ccc(NC(=O)C2CCCCC2)nc1` stands 105%.
For `CCCC1C(c2ccccc2)C(C#N)(C#N)C2(C#N)CC1(N)NC2=O` (configuration not stated), the binding response (% of control) was 152% (active).
On to `Cn1c(CCN2CCCCCC2)nc2cc(NC(=O)Nc3ccccc3)ccc21`, for which the binding response (% of control) is 106%.
With `CC(=O)Nc1ccc(NC(=O)COc2ccccc2C(=O)Nc2cccc(Cl)c2Cl)cc1` the figure was 94.1%.
`CSc1ccc(C(=O)C2CCCN(C(=O)c3ccc(C)nc3)C2)cc1` (configuration not stated): the binding response (% of control) is 96%.
As to `S=C1Nc2cc(Cl)ccc2Sc2ccccc21`, the binding response (% of control) is 100%.
In the case of `Cc1cc(C)cc(N(CC(=O)Nc2c(C)n(C)n(-c3ccccc3)c2=O)S(C)(=O)=O)c1`, the binding response (% of control) is -21.3% [inhibitor] (active).
With `Cc1cc2c(c(=O)n1Cc1ccco1)C(c1ccccc1)C(C#N)=C(N)O2` (configuration not stated) the figure was 101%; with `COc1cccc2c1OCC(CN1CCN(C3CCCCC3)C(CCO)C1)=C2` (configuration not stated), 103%.
On to `O=C(CC1SC(=Nc2ccccc2F)N(CCN2CCOCC2)C1=O)Nc1ccc(F)cc1F` (configuration not stated), for which the binding response (% of control) is 87%.
For `COc1cc(OC)nc(NC(=O)CCl)n1`, the binding response (% of control) was 100%.
With `COc1ccc(Br)cc1/C=N/NC(=O)c1cccc(S(=O)(=O)N2CCOCC2)c1` the figure was 112%; with `O=C(CSc1nnc(-c2cccs2)n1Cc1ccccc1)N1CCc2ccccc2C1`, 102%.
Regarding `CCCn1c(SCC(=O)N2CCc3ccccc32)nnc1-c1ccncc1`, the binding response (% of control) was 96%.
Under `O=S1(=O)CCC(NC(=S)SCc2ccccc2Br)C1` (configuration not stated) stands 97.5%; under `COCCn1c(C)cc(C(=O)COC(=O)/C=C/c2cccc(OC)c2)c1C`, 92.8%.
